Measurements reported in PubChem BioAssay (NCATS).
Results filed as inconclusive are left out. Activity calls are given as the source filed them. Calls come from the whole dose curve; as a rule, active = well fitted curve in the direction sought with a large enough effect; inconclusive = small, poorly fitted or top-dose-only effect, or another doubt; inactive = no such curve, though single readings can be large; an effect the other way counts as inactive or inconclusive.

Columns and labels:
[1] = molecular target: Voltage-gated inwardly rectifying potassium channel KCNH2 (Homo sapiens) (UniProt Q12809); assay: qHTS Assay for Small Molecule Inhibitors of the Human hERG Channel Activity (AID 588834);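 note: lower thallium flux fluorescence means stronger hERG block; nearly all actives have a fitted effect of over 50% in size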; note: potency is the fitted concentration of half-maximal effect
Voltage-gated inwardly rectifying potassium channel KCNH2 (Homo sapiens), sequence (Q12809 whole entry, looked up): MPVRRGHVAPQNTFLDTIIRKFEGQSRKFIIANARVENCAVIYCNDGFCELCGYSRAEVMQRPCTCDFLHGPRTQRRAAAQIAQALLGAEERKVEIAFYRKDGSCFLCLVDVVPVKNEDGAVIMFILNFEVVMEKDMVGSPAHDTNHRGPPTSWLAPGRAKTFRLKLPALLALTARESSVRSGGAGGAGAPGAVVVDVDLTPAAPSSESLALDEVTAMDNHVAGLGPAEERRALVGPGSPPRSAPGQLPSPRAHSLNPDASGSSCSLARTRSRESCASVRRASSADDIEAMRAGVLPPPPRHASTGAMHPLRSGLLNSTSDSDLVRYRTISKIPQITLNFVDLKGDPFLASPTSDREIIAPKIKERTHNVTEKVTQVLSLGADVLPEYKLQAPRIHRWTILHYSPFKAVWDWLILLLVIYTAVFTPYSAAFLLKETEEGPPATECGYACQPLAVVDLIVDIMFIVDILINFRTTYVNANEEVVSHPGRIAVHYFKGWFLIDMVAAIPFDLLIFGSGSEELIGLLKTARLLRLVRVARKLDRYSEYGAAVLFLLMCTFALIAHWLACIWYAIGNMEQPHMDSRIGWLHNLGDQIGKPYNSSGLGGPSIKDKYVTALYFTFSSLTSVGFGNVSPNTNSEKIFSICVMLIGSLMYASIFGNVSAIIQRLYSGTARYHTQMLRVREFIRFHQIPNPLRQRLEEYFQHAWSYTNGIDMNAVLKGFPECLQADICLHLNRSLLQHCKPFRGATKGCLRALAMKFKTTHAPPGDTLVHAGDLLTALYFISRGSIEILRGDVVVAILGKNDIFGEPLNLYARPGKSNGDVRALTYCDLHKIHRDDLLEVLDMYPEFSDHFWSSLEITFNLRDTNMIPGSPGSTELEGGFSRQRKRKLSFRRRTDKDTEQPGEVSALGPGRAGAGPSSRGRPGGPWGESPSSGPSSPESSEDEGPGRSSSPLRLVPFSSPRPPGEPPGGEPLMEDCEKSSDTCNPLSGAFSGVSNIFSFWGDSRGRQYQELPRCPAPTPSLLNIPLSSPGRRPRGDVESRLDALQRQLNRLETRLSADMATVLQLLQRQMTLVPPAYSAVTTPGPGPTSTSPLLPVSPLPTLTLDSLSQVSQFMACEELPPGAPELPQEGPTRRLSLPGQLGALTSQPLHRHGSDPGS
How it was run: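 U2OS cells transduced with hERG via BacMam (MOI ~100), plated 2000/well, loaded with FluxOR thallium dye, compound ~10 min, then stimulation buffer; fluorescence decrease read kinetically; AC50 from Hill fits.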

[2] = molecular target: Glutaminase kidney isoform, mitochondrial (Homo sapiens) (UniProt O94925); assay: qHTS for Inhibitors of Glutaminase (GLS): LOPAC Validation (AID 624146); note: nearly all actives have a fitted effect of over 60% in size; note: potency is the fitted concentration of half-maximal effect
Glutaminase kidney isoform, mitochondrial (Homo sapiens), sequence (O94925 whole entry, looked up, canonical isoform): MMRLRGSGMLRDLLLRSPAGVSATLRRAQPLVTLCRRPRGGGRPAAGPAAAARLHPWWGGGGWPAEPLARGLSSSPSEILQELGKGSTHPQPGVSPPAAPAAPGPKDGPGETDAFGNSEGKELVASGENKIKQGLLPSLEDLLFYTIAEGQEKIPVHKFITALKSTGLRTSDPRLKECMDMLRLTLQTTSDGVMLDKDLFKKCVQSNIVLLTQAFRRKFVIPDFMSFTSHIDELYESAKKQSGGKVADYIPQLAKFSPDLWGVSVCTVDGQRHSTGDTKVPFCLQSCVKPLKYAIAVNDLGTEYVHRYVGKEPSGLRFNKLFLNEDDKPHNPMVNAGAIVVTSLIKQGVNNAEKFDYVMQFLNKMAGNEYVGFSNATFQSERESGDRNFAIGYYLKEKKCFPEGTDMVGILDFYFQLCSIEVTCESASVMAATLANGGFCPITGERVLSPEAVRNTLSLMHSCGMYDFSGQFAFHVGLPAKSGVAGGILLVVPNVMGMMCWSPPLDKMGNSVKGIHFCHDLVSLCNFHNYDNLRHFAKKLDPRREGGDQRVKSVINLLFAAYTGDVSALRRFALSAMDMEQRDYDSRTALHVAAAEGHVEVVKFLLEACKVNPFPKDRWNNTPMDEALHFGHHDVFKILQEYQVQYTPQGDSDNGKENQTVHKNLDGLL
How it was run: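 Glutamate formation by hKGA was monitored fluorometrically using coupled glutamate oxidase, HRP and Amplex Red. Substrate was added as 1 mM L-glutamine solution; incubation was 30 min at RT after an initial read.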

[3] = qHTS of Trypanosoma Brucei Inhibitors: LOPAC Validation (AID 624147)
How it was run: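 Screened from lowest to highest concentration, compounds were pinned into TbPYK/substrate mixtures, and ADP (130 uM final) was added. Plates sat at room temperature for 45 min prior to Kinase-Glo Plus detection by luminescence.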

[4] = molecular target: Glucagon-like peptide 1 receptor (Homo sapiens) (UniProt P43220); assay: qHTS of GLP-1 Receptor Agonists: LOPAC Validation (AID 624148);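 note: higher luminescence signal means agonism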
Glucagon-like peptide 1 receptor (Homo sapiens), sequence (P43220 whole entry, looked up): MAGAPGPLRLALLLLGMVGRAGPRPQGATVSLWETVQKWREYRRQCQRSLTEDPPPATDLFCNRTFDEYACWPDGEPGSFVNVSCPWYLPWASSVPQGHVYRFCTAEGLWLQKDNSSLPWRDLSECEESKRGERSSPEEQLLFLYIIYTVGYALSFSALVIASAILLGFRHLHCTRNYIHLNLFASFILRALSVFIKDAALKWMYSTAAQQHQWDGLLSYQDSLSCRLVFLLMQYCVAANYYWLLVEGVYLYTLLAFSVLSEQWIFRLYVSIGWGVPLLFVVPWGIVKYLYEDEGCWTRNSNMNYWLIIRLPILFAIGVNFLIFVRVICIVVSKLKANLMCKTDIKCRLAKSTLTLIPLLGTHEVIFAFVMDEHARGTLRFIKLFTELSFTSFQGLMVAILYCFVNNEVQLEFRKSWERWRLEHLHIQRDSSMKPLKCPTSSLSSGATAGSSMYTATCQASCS
How it was run: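 HEK293 cells stably co-expressing GLP-1R and a cAMP-responsive luciferase reporter, plated 12 hours before compound, then incubated 4-6 hr at 37 deg C. Luminescence read 12 min after detection reagent.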

[5] = qHTS of Nrf2 Activators: LOPAC Validation (AID 624149); note: potency is the fitted concentration of half-maximal effect
How it was run: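 Luminescence read-out of ARE-luciferase activation: AREc32_Fluc cells treated with compounds for 24 hr at 37 deg C, then lysed with Steady-Glo for 30 min at room temperature before reading.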

[6] = HTS Assay for Allosteric Antagonists of the Human D2 Dopamine Receptor: Hit Validation in HTRF (AID 624455); note: potency is the fitted concentration of half-maximal effect;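 note: stable D1 dopamine receptor cell line scored for blocking the D1 response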
How it was run: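 First, antagonism was screened by calcium flux in a force-coupled, inducible Hek293 Trex D2 line challenged with EC80 dopamine. Hits then went into an HTRF assay in cells stably expressing D1, testing inhibition of the D1 response.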

Measured: Potency

CC(N)=NCCCC[C@@H](N)C(=O)O
inactive: [1] | [2] | [3] | [4] | [5] | [6]

Nc1ccc(CCNc2ncnc3c2ncn3C2OC(CO)C(O)C2O)cc1 (configuration not stated)
inactive: [1] | [2] | [3] | [5] | [6]

CC(N)(Cc1ccc(O)c(O)c1)C(=O)O (configuration not stated)
inactive: [1] | [2] | [3] | [5] | [6]

NS(=O)(=O)c1cccc2c1c([N+](=O)[O-])cc1nc(O)c(O)nc12
inactive: [1] | [2] | [3] | [5] | [6]

C#CCn1c(=O)c2c(ncn2C)n(C)c1=O
inactive: [1] | [2] | [3] | [4] | [5] | [6]

O=C(O)C1CN(CCCP(=O)(O)O)CCN1 (configuration not stated)
inactive: [1] | [2] | [3] | [5]

NCCS(=O)O
inactive: [1] | [2] | [3] | [5] | [6]

O=C(O)C1=CCCNC1
inactive: [1] | [2] | [3] | [4] | [5] | [6]

O=c1[nH]c2ccccc2c2ccccc12
inactive: [1] | [2] | [3] | [5] | [6]

Nn1nnc2ccccc21
inactive: [1] | [2] | [3] | [5] | [6]

Nc1ccc(N2C(=O)c3ccccc3C2=O)c(Cl)c1
inactive: [1] | [2] | [3] | [4] | [5] | [6]

N=C(N)SCCN
inactive: [1] | [2] | [3] | [5] | [6]

CC(N)(C(=O)O)c1ccc(C(=O)O)cc1 (configuration not stated)
inactive: [1] | [2] | [3] | [5] | [6]

Nc1ccc(-c2nc3ccc(-c4nc5ccc(N)cc5[nH]4)cc3[nH]2)cc1
inactive: [1] | [3] | [5] | [6]
active: [2] 5.01 µM

O=C(O)C1CCNCC1
inactive: [1] | [2] | [3] | [4] | [5] | [6]

COc1cc(C(O)CO)ccc1O (configuration not stated)
active: [2] 4.47 µM
inactive: [1] | [3] | [4] | [5] | [6]

NCC(O)c1ccc(O)c(O)c1 (configuration not stated)
inactive: [1] | [2] | [3] | [5]
active: [6] 1.16 µM

CC(C)C[C@H](NC(=O)[C@H](O)[C@H](N)Cc1ccccc1)C(=O)O
inactive: [1] | [2] | [3] | [5] | [6]

CC(C)(C)c1cc(/C=C(\C#N)C(N)=S)cc(C(C)(C)C)c1O
inactive: [3] | [4] | [5] | [6]
active: [1] 11.2 µM | [2] 4.47 µM

Cn1c(=O)c2[nH]c(C3CCCC3)nc2n(C)c1=O
inactive: [1] | [2] | [4] | [5]

CO/N=C(\C(=O)N[C@@H]1C(=O)N2C(C(=O)O)=C(CSc3nc(=O)c(O)nn3C)CSC12)c1csc(N)n1 (some centres not stated)
inactive: [1] | [2] | [3] | [5]

CCn1c(=O)[nH]c2cc(Cl)c(Cl)cc21
inactive: [1] | [2] | [3] | [5] | [6]

Cn1c(=O)c2c(nc(/C=C/c3cccc(Cl)c3)n2C)n(C)c1=O
inactive: [2] | [3] | [4] | [5] | [6]
active: [1] 11.2 µM

O=c1[nH]c(=O)c2nc3ccccc3nc2[nH]1
inactive: [1] | [2] | [3] | [4] | [6]

Nc1ccc2c3c(cccc13)C(=O)NC2=O
inactive: [2] | [3] | [4] | [5] | [6]
active: [1] 5.01 µM

NC1(C(=O)O)CCc2cc(C(=O)O)ccc21 (configuration not stated)
inactive: [1] | [2] | [3] | [4] | [5] | [6]

Cc1nc(N=Nc2ccc(S(=O)(=O)O)cc2S(=O)(=O)O)c(COP(=O)(O)O)c(C=O)c1O
inactive: [1] | [2] | [3] | [5] | [6]

COc1ccccc1N1CCN(CCCCN2C(=O)c3ccccc3C2=O)CC1
inactive: [2] | [3] | [4] | [5] | [6]
active: [1] 2.24 µM

Nc1nc2ccc(Cl)cc2c2nc(-c3ccco3)nn12
inactive: [1] | [2] | [3] | [6]
active: [5] 1.46 µM

CC1C(=O)N(C)C(=O)c2nc[nH]c21 (configuration not stated)
inactive: [1] | [2] | [3] | [5]

CCCCCCCCCCC/C=C\C(C)(C)/C=C\CCCC(=O)O
inactive: [1] | [2] | [3] | [4] | [5] | [6]

COc1ccc(NC(=O)c2ccc(-c3ccc(-c4noc(C)n4)cc3C)cc2)cc1N1CCN(C)CC1
active: [1] 3.55 µM
inactive: [2] | [3] | [5] | [6]

CSC(=N)N
inactive: [1] | [2] | [4] | [5]

CCN(CC)CCOC(=O)c1cc(Cl)c(N)cc1OC
inactive: [1] | [2] | [5]

Oc1cc2c(cc1O)C(c1ccccc1)CNCC2 (configuration not stated)
active: [1] 8.91 µM | [2] 0.631 µM
inactive: [4] | [5]

NCCCNCCCCNCCCN
inactive: [1] | [2] | [4] | [5]
active: [6] 4.61 µM

O=C1NC(=O)c2cc(Nc3ccccc3)c(Nc3ccccc3)cc21
inactive: [4] | [5] | [6]
active: [1] 12.6 µM | [2] 2.51 µM

Cn1c(=O)c2[nH]c(-c3ccc(S(=O)(=O)O)cc3)nc2n(C)c1=O
inactive: [1] | [3] | [4] | [5]

CCCCCCCCCC[Si](C)(C)CCC(=O)NC(Cc1ccc(C)cc1)c1ccccc1 (configuration not stated)
inactive: [1] | [2] | [4] | [5] | [6]

COc1ccc2c(c1)CCC1C2CC[C@@]2(C)C1CC[C@@H]2NCCCCCCN1C(=O)C=CC1=O (some centres not stated)
inactive: [1] | [2] | [4] | [5] | [6]

NC(N)=N[C@@H](CCC(=O)O)C(=O)O
inactive: [1] | [2] | [4] | [5]

COC(=O)C1=C(C)NC(C)=C([N+](=O)[O-])C1c1ccccc1C(F)(F)F (configuration not stated)
inactive: [1] | [2] | [4] | [5] | [6]

CCCC(=O)NCCc1c2n(c3ccc(OC)cc13)CCCc1ccccc1-2
inactive: [1] | [2] | [4] | [5] | [6]

C[N+](C)(C)CC=O
inactive: [1] | [2] | [4] | [5] | [6]

CNc1cc(NS(=O)(=O)c2ccc(N)cc2)nc(NC)n1
inactive: [1] | [2] | [5] | [6]

CCCN(CCc1ccccc1)C1CCc2c(O)cccc2C1 (configuration not stated)
inactive: [3] | [4] | [5]
active: [1] 0.355 µM

C=CCN1CCc2c(cc(O)c(O)c2Cl)C(c2ccccc2)C1 (configuration not stated)
inactive: [3] | [4] | [5]
active: [1] 7.94 µM

NC(=O)c1cc[n+](CC2=C(C(=O)O)N3C(=O)[C@@H](NC(=O)[C@@H](c4ccccc4)S(=O)(=O)[O-])[C@H]3SC2)cc1
inactive: [1] | [2] | [4] | [5] | [6]

NC/C=C\C(=O)O
inactive: [1] | [3] | [4] | [5] | [6]

C=CCN1CCc2c(cc(O)c(O)c2Br)[C@@H](c2ccccc2)C1
inactive: [3] | [4] | [5]
active: [1] 7.08 µM

O=C(O)c1cc2cc(F)ccc2[nH]1
inactive: [1] | [2] | [4] | [5] | [6]

COc1cc2c(CCNC(C)=O)c[nH]c2cc1O
inactive: [1] | [4] | [5] | [6]
active: [2] 2 µM

N#CC(=C(\N)Sc1ccccc1N)/C(C#N)=C(/N)Sc1ccccc1N
inactive: [1] | [4] | [5]
active: [2] 12.6 µM

CCN1C(=O)C=CC1=O
inactive: [1] | [2] | [5] | [6]

COC(=O)C(N)Cc1ccc(Cl)cc1 (configuration not stated)
inactive: [1] | [2] | [4] | [5] | [6]

Clc1nccc2c1ccc1ccccc12
inactive: [1] | [2] | [5] | [6]

O=C(O)CCC(=O)N1CCCC1C(=O)O (configuration not stated)
inactive: [1] | [2] | [4] | [5] | [6]

Oc1ccc(Cn2cc[nH]c2=S)cc1
inactive: [1] | [2] | [4] | [5] | [6]

CC(=O)/C(C)=N/O
inactive: [1] | [2] | [4] | [5] | [6]

NC(N)=NC(N)=Nc1ccccc1
inactive: [1] | [2] | [4] | [5] | [6]

COc1cccc(OC)c1OCCNCC1CSc2ccccc2O1 (configuration not stated)
active: [1] 1.41 µM | [6] 0.291 µM
inactive: [2] | [4] | [5]

O=C(O)Cc1c[nH]c2ccc(O)cc12
active: [2] 1.58 µM
inactive: [1] | [4] | [5] | [6]

C=CC1(C)CC(=O)C2(O)C(C)(O1)C(OC(C)=O)C(O)C1C(C)(C)CCC(O)C12C (configuration not stated)
inactive: [1] | [2] | [5]
active: [6] 0.517 µM

NC(C(=O)N[C@@H]1C(=O)N2C(C(=O)O)=C(Cl)CS[C@H]12)c1ccccc1 (some centres not stated)
inactive: [1] | [3] | [4] | [5] | [6]

CN(C)C(=O)/N=N/C(=O)N(C)C
inactive: [1] | [2] | [4] | [5]

CN1CCC2(CCN3CCc4c(oc5ccccc45)C3C2)N(C)C1=O (configuration not stated)
inactive: [1] | [2] | [4] | [5]
